Screening data (PubChem)
FBPA Giardia inh: Giardia lamblia aldolase inhibition; purified Giardia FBPA; AID 2451; Potency, µM (titrated, usually from 59.6 µM), most hits filed as inhibitors; actives 0.71% (n = 290,000); also: nearly all actives have a fitted effect of over 55% in size
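40 nM FBPA preincubated 10 min at RT with compound (up to 57.5 uM final), then substrate plus GAPDH/TPI/NAD/arsenate coupling and diaphorase/resazurin added. Fluorescence read after 20 min at RT, 525/598 nm.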
Shiga toxin inh: Shiga toxin inhibition. actives 9.2% (n = 290,000). Vero cells, Shiga toxin protein synthesis inhibition reporter. inhibition, % at 38.7 µM; in the data active = inhibition mostly above about 28%, no sharp cut-off; inactive = mostly below about 43%
Cycloheximide cs: counter-screen for Shiga toxin inhibitors: cycloheximide protein synthesis inhibition; max response, %; cell reporter, cycloheximide protein synthesis inhibition counterscreen; actives 12% (n = 300,000); in the data active = max response mostly above about 13%, no sharp cut-off; inactive = mostly below about 14%; also: read at 38.3 µM for the half of the compounds with a filed dose
NS1 inh: blocks influenza NS1 protein function. actives 0.4% (n = 270,000). Potency, µM (highest dose often 46.1 µM); calls by dose curve; also: actives are rising curves; nearly all actives have a fitted effect of over 50% in size
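Growth recovery, yeast-based: influenza A NS1 expressed in S. cerevisiae causes slow growth, and suppressors are detected by OD600. The parent strain without NS1 is used as positive control.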
LmPK inh: inhibitors of Leishmania mexicana pyruvate kinase. Q27686. purified LmPK, Kinase-Glo ATP luminescence, 1 h. Potency, µM (series often up to 57.5 µM), actives largely listed as inhibitors. actives 0.37% (n = 290,000)
Target sequence (Q27686 whole entry, looked up): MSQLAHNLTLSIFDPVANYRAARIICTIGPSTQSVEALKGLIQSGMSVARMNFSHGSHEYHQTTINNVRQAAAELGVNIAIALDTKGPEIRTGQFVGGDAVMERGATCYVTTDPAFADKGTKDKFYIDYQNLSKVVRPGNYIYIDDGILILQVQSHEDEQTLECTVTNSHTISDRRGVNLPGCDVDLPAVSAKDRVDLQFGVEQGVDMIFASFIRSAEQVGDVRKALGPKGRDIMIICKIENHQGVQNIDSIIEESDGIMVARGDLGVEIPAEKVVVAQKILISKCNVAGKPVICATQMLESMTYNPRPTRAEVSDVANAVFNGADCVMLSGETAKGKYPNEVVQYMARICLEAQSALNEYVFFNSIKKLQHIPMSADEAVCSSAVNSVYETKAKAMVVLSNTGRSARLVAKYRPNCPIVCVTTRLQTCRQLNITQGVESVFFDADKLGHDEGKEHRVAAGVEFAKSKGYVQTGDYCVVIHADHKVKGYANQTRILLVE
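ATP generated from ADP (0.1 mM) and PEP (0.5 mM) by 0.1 nM LmPK over 1 h at room temperature (pH 7.2 imidazole buffer) was detected by coupled luciferase luminescence. Values were normalized to uninhibited and no-enzyme wells.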
Each line names hits and unclear results; the compound was inactive in the other large screens. Compounds with a hit are over-represented: about 14% of the library has one in this group of screens. Unless noted, calls follow the shape of the dose curve; as a rule, active = well fitted curve in the direction sought with a large enough effect; inconclusive = small, poorly fitted or top-dose-only effect, or another doubt; inactive = no such curve, though single readings can be large; an effect the other way counts as inactive or inconclusive.

Cn1nnc(NC(=O)c2ccc(C(C)(C)C)cc2)n1	Shiga toxin inh 45, Cycloheximide cs 46
Cc1cnc2c(C(=O)O)c(Cl)ccc2c1	none (no result: NS1 inh, LmPK inh)
COc1ccccc1CNC(=O)COC(=O)c1ccc(C)c(S(=O)(=O)N2CCCCC2)c1	none (no result: FBPA Giardia inh)
COc1cccc(C(=O)Nc2cccc3ccccc23)c1	none
Nc1ccc2c(c1)nnn2-c1ccccc1	Cycloheximide cs 32.0
CCOC(=O)c1ccc(NC(=O)Nc2ccc(F)cc2)cc1	Cycloheximide cs 21
CCCn1c2ccccc2c2cnn(CC(=O)NC3CCCCC3)c(=O)c21	none (no result: FBPA Giardia inh)
O=C(Nc1nc(-c2ccccn2)cs1)c1cc(Cl)ccc1[N+](=O)[O-]	FBPA Giardia inh inconclusive (no result: NS1 inh)
CC(C)c1cccc2cc3c(nc12)-c1cccc(=O)n1C3	none (no result: Shiga toxin inh, Cycloheximide cs, NS1 inh, LmPK inh)
CC(Oc1ccc(Cl)cc1Cl)C(=O)OCn1nnc2ccccc2c1=O (centres undefined)	none
CCCn1nnc(NC(=O)c2ccc(Br)cc2)n1	Shiga toxin inh 98.8, Cycloheximide cs 44.8
CC(=O)Nc1ccc(NC(=O)CCCSc2nc3ccccc3s2)cc1	Cycloheximide cs 19
CC(Oc1ccccc1)C(=O)Nc1nnc(C2CCCCC2)s1 (centres undefined)	Shiga toxin inh 129.9, Cycloheximide cs 49.2
CCn1cc(C(=O)Nc2ccc(F)c(F)c2)cn1	Shiga toxin inh 60, Cycloheximide cs 11
CC(C)c1ccc(OCc2nc(-c3ccccn3)no2)c(Br)c1	Shiga toxin inh 67, Cycloheximide cs 46
CCC(=O)Nc1sc2c(c1C(N)=O)CCC2	none
O=C(NC1CCCCC1)C(c1ccc(F)cc1)N(C(=O)c1csnn1)C1CC1 (centres undefined)	none
Brc1ccc(-c2csc(NC3=NCCCCC3)n2)cc1	Cycloheximide cs 24
CN1CCN(c2ncc3nc(-c4ccccc4)c(=O)n(CCc4ccccc4)c3n2)CC1	none (no result: Shiga toxin inh, Cycloheximide cs, NS1 inh, LmPK inh)
Cc1cc(C)cc(NC(=O)c2cc(C)n(Cc3cccs3)c2C)c1	Shiga toxin inh 53, Cycloheximide cs 49
CC(C)NC(=O)N1CCCC2(CCN(S(=O)(=O)c3ccccc3)CC2)C1	none (no result: Shiga toxin inh, Cycloheximide cs, NS1 inh, LmPK inh)
CC(SC1=NCCN1S(C)(=O)=O)c1ccccc1 (centres undefined)	none (no result: FBPA Giardia inh)
CN(CCc1ccccc1)C(=O)CCc1nnc(Cc2ccc3c(c2)OCO3)o1	Cycloheximide cs 13 (no result: FBPA Giardia inh)
CC1(C)CC2C1CC[C@]1(C)CCC3C(C(=O)O)CC(=O)O[C@]32C1 (some centres undefined)	none (no result: Shiga toxin inh, Cycloheximide cs, NS1 inh, LmPK inh)
COc1ccc(C(=O)Nc2ccnn2C2CCN(C(C)CSC)CC2)cc1 (centres undefined)	none
CC(C)Cn1c2c(c(O)c(C(=O)Nc3ncccc3O)c1=O)CCCC2	FBPA Giardia inh 7.9µM
CCn1c(NCc2cc(OC)ccc2OC)nc2ccccc21	Shiga toxin inh 69.1, Cycloheximide cs 30.2
Oc1ccc(/C=N/NC(=S)NC2CC3CCC2C3)cc1 (centres undefined)	Cycloheximide cs 17
CSCCC(=O)N1CCCC(CO)(CCCc2ccccc2)C1 (centres undefined)	none
O=C(Cc1cccs1)N/N=C/C=C/c1ccccc1[N+](=O)[O-]	Shiga toxin inh 62, Cycloheximide cs 22
O=C(Cn1ncc(Cl)c(Cl)c1=O)c1ccc(Cl)cc1	Shiga toxin inh 32.4, Cycloheximide cs 21.2
Cc1ccc(SCC(=O)NCc2ccccc2)cc1	Shiga toxin inh 71, Cycloheximide cs 21
CCOC(=O)Nc1nnc(-c2ccc(OC)cc2)s1	Cycloheximide cs 24
Cc1ccc([N+](=O)[O-])c(OCCN2CCC(Cc3ccccc3)CC2)c1	none
CC1CCC(CN2C(Nc3ccccc3)=NC[C@@H]2C)CC1 (some centres undefined)	none
COc1ccc(NC(=O)c2ccccc2)c([N+](=O)[O-])c1	Shiga toxin inh 74, Cycloheximide cs 32 (no result: NS1 inh)
CC(/C=N/NC(=O)c1ccncc1)=C\c1ccccc1	Shiga toxin inh 52.0, Cycloheximide cs 22.9
O=C(NCCc1c[nH]c2ccccc12)c1ccc(Cl)cc1	Shiga toxin inh 127, Cycloheximide cs 48
CNS(=O)(=O)c1cccc(C(=O)Nc2cccc(Cl)c2)c1	Cycloheximide cs 35
CC(C)c1ccc(NC2CCCN(C(=O)CC3CCCC3)C2)cc1 (centres undefined)	none (no result: FBPA Giardia inh)
